The text below walks through data of PubChem BioAssay AID449762 (Southern Research Specialized Biocontainment Screening …, 2010).

The campaign covered roughly 330,000 compounds. About 1,900 (0.58%) were called active. Roughly 4% stayed inconclusive and do not appear here. These entries were drawn from the full list. Measured potencies and affinities stand elsewhere. Unmarked numbers belong to inactive results. Rule as the data show it: inconclusive = inhibition above about 70% without an active follow-up result; inactive = below that.

This test is described as follows: M. tuberculosis growth inhibition, HTS (AID 449762).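 Also: bacterial growth assessed after seven days of incubation.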 The following applies: M. tuberculosis H37Rv growth inhibition, 7H9 media; at 25 µM; stronger effect = higher value.
A word on the inhibition: it is the change of the read-out against control, counted positive when it falls. In the case of `COc1ccc(N2CCN(C(=O)c3cc4cc(Cl)ccc4[nH]3)CC2)cc1`, the inhibition was -7.94%.
Next, `COc1ccc(Cl)cc1NC(=O)CN1CCCCCC1`: -5.19%; `Cc1ccc(S(=O)(=O)CC(=O)N2CCN(c3ccc(F)cc3)CC2)cc1`: -10.4%.
As to `O=c1c2ccccc2c(=O)n2n1Cc1ccccc1C2`, the inhibition was 0%.
Consider `Cc1cccc(/C=C/C(=O)c2ccc(N3CCOCC3)cc2)c1`, for which the inhibition was -1.54%.
For the molecule `CCC1CSC(Nc2ccc(C(=O)/C=C/c3ccc(Oc4ccccc4)cc3)cc2)=N1` (configuration not stated), the inhibition was 4.72%.
In the case of `Cc1ccc(N(CC(O)CN2C(=O)NC(C)(C)C2=O)S(=O)(=O)c2ccc([N+](=O)[O-])cc2)cc1` (configuration not stated), the inhibition is 0.97%.
Turning to `COC(=O)c1cc(C(=O)OC)[nH]n1`, the inhibition was -0.31%.
For the molecule `COc1ccccc1NC(=O)N1CCCC1C(=O)NCc1ccccc1Cl` (configuration not stated), the inhibition is 3.2%.
As for `Cc1ccc(S(=O)(=O)/N=C(\CN2CCOCC2)N2CCOCC2)cc1`, the inhibition is 2.72%.
The result for `Cc1ccc(S(=O)(=O)/N=C(\CN2CCCCC2)N2CCOCC2)cc1` reads -3.15%; that for `CC(=O)c1c(C)[nH]c(C(=O)CSc2nc3ccccc3c(=O)n2CCCO)c1C`, 10.8%; that for `O=C(NC1CCOCC1)C1CCC(=O)N(Cc2ccc(Cl)cc2)C1` (configuration not stated), -7.32%.
As to `Cc1ccc(C(=O)C2CCOC(C)(C)C2)cc1` (configuration not stated), the inhibition is -6.79%.
For the molecule `Cc1ccc(-c2csc(NCCn3c(-c4ccncc4)nc4ccccc43)n2)cc1`, the inhibition is -3.83%.
Take `Cc1ccc(-c2csc(N3CCC[C@@H]3C(=O)NCCn3c(-c4ccncc4)nc4ccccc43)n2)cc1`: the inhibition was 58.4%.
Next, `COc1cc2c(cc1OC)CN(C1CCC(C)CC1)CC2` (configuration not stated): 8.03%.
`CC(C)N=C(NC#N)SCc1ccccc1F`: the inhibition is -3.3%.
For `COc1ccc(CCNc2nc(C)nc3c2oc2ccccc23)cc1OC`, the inhibition is 2%.
Turning to `CCNc1nc(C)nc2c1oc1ccccc12`, the inhibition is 2.03%.
Take `COc1ccccc1NS(=O)(=O)c1cccc(C(=O)NN)c1`: the inhibition was -5.02%.
As for `COc1cc(NC(=O)Cc2ccc([N+](=O)[O-])cc2)c(C(=O)O)cc1OC`, the inhibition was 20.1%.
In the case of `O=C(/C=C/c1cccnc1)c1ccc(O)cc1`, the inhibition was 2.21%.
Take `O=C(/C=C/c1cccnc1)c1ccccc1O`: the inhibition was 4.14%.
For `COc1cc(C(=O)/C=C/c2cccnc2)ccc1O`, the inhibition was 52.2%.
Next, `CN(C)c1ccc(C(=O)/C=C/c2cccnc2)cc1`: -3.39%; `Cc1ccc2nc(-c3ccc(NC(=O)CCS(=O)(=O)c4ccccc4)cc3)sc2c1`: 1.52%.
As for `O=C(CN(Cc1ccco1)C(=O)CNS(=O)(=O)c1ccccc1)NCc1ccccc1`, the inhibition was 0.41%.
Take `Cc1ccc(N2C(=O)C3C4C=CC(CNC(=S)Nc5ccc(Cl)cc5)(O4)C3C2=O)cc1` (configuration not stated): the inhibition is 0.99%.
On to `Cc1ccc(NC(=O)Nc2ccc3c(c2)CCC3)c(C)c1`, for which the inhibition was -10.3%.
Consider `Cc1ccc2[nH]c3nc(N/N=C/c4cccc(O)c4)nnc3c2c1`, for which the inhibition is 3.58%.
The result for `Cc1ccc(C(=O)ONc2ccc(N=NC(=O)c3ccccc3O)cc2)cc1` reads 2.47%; that for `O=Nc1ccc(NOC(=O)c2ccccc2)cc1`, 14%; that for `CCCn1c(C)cc(C(=O)CN2C(=O)c3cccc(N)c3C2=O)c1C`, -10%.
Next, `Oc1ccc(Cl)cc1N=Nc1ccccc1`: -8.24%; `COc1ccc(-c2[nH]ncc2N=Nc2ccccc2)cc1`: 8.09%.
In the case of `CCOC(=O)c1[nH]c2ccccc2c1NC(=O)c1ccc(Br)o1`, the inhibition was -1.61%.
Next, `CN(C)c1ccc(/C=C/c2cccc[n+]2[O-])cc1`: 1.21%.
As for `CN(C)c1ccc(/C=C/c2cc[n+](C)cc2)cc1`, the inhibition is 7.78%.
The result for `Cc1cc(C(=O)OCC(=O)Nc2cccc(F)c2)c(C)n1C1CC1` reads 0.41%.
`CCN(CC)CCn1c(SCC(=O)NCc2ccccc2)nc2c(sc3ccccc32)c1=O`: the inhibition was 6%.
As to `CCN(CC)CCn1c(SCC(=O)Nc2ccc(F)cc2)nc2c(sc3ccccc32)c1=O`, the inhibition was 4.95%.
As to `COCCn1c(-c2ccccc2)cc(C(=O)O)c1C`, the inhibition was 6.01%.
`COc1ccc(CNC(=O)Nc2ccc(C)c(C)c2)cc1`: the inhibition is -5.48%.
With `CC(=O)Nc1ccc(NC(=O)COc2ccc(Cl)cc2Cl)cc1`, the inhibition was -0.58%.
Next, `CC(=O)NC(=S)Nc1ccc(NC(=O)COc2ccc(Cl)cc2Cl)cc1`: 0.45%; `COC(=O)c1ccc(NC(=O)Cn2nc(SC)n(N)c2=S)cc1`: -4.09%; `Cc1ccc(Sc2nc([N+](=O)[O-])nn2C)cc1`: 6.48%.
Take `Cn1nc([N+](=O)[O-])nc1Sc1ccc(Cl)cc1`: the inhibition was 0.18%.
As for `CC(=O)Nc1ccc(CN2CCN(CCc3ccccc3)C(CCO)C2)cc1` (configuration not stated), the inhibition was -3.1%.
As for `CCCCS/C(N)=N/N=C/c1ccccc1O`, the inhibition is 1.14%.
As to `Cc1ccc(O)c(C=Nc2cc(C)ccc2O)c1`, the inhibition was -4.69%.
For `COc1ccc(CCNc2nc(-c3ccc(O)cc3)cs2)cc1OC`, the inhibition is 3.36%.
`C=CCCC(=O)N1CCCC(C(=O)c2cccc(OC)c2)C1` (configuration not stated): the inhibition is 5.01%.
For `CN1CCN(CC(O)Cn2c3ccccc3c3ccccc32)CC1` (configuration not stated), the inhibition is 6.36%.
With `OC(CN1CCN(c2ccccc2)CC1)Cn1c2ccccc2c2ccccc21` (configuration not stated), the inhibition was 14.7%.
With `Cc1noc(C)c1COC(=O)c1ccc2c(c1)S(=O)(=O)c1ccccc1C2=O`, the inhibition was -4.63%.
`Brc1ccc2c(c1)C(c1cccs1)=NNC(c1cccnc1)=N2`: the inhibition was 1.73%.
Turning to `NC(=O)CC(NC(=O)Cc1ccc(Br)cc1)c1ccc(N2CCN(c3ccccn3)CC2)c([N+](=O)[O-])c1` (configuration not stated), the inhibition is 2.89%.
The result for `C[C@H](CO)N1C[C@H](C)[C@@H](CN(C)S(C)(=O)=O)Oc2c(NC(=O)C3CC3)cccc2C1=O` reads 1.46%.
As for `CCSC1=NC(C)(C)C=C(/C=C/c2ccc(Cl)cc2Cl)N1`, the inhibition was 46.6%.
Next, `CC(C)SC1=NC(C)(C)C=C(/C=C/c2ccc(Cl)cc2Cl)N1`: 23.8%.
